Values joined by “and” are separate entries in the source; they are usually repeats but may differ in a detail not shown here. Equal entries are not always repeated. Active and inactive are the calls of the source.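 How the source made its calls, unless noted: active means inhibition at or above 50% relative to wild type and mutant plate controls; inactive means inhibition below 50%.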
What was measured:
[1] = inhibitors of TNFa-induced NFkB p65 translocation, primary screen, imaging, HUVEC, MLSMR starter and 10KST1 sets (AID 438;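 active means inhibition above 20% together with a positive visual image hit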;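 further: compound added about 3h40 before a 20 min TNFalpha stimulation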;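 on inhibition: signal is the nuclear over cytoplasmic p65 intensity ratio per well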); details: HUVEC TNFa-induced p65 nuclear translocation; cell count: measured here: nuclei count (cytotoxicity indicator), at 2.08 µM; inhibition: at 2 µM, stronger effect = higher value, 0% TNFa-plus-vehicle, 100% no-TNFa wells
[2] = inhibitors of mutant huntingtin aggregation, primary screen, imaging, exon1htt(103Q)mCFP cells, high-content imaging (AID 483;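 active means visual image review flags a hit and inhibition of aggregation exceeds 20%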;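 further: compound exposure lasted 3 days before fixation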;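 on nuclei count: percent of the per-plate median nuclei count of sample wells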); details: exon1htt(103Q)mCFP cell line, aggregate imaging, at 2 µM; inhibition of aggregation: stronger effect = higher value; nuclei count: measured here: cell count, toxicity
[3] = inhibitors of E-selectin induction by TNFa, primary screen, imaging, HUVEC, immunofluorescence, MLSMR starter and 10KST1 sets (AID 487;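 active means visually confirmed hit in the image check and inhibition above 20%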;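 on inhibition: signal is fraction of cell area covered by stained E-selectin grains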;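 on nuclei count: 100% = median nuclei count of all wells on the same plate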); details: HUVEC TNFalpha-induced E-selectin immunofluorescence imaging, at 2 µM; inhibition: stronger effect = higher value; nuclei count: measured here: cell number, toxicity
[4] = DUSP6 inhibitors restoring Erk phosphorylation by chemical complementation, primary imaging in DUSP6-transfected HeLa (AID 609;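 active means compounds giving at least 50% inhibition in the cell-based MKP-3 phosphatase rescue imaging test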;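 on inhibition: phospho-Erk level distribution per well compared with pooled transfected vehicle control wells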); details: HeLa MKP-3 transfected, phospho-Erk imaging KS statistic, at 10 µM, cells stimulated with TPA for 15 min
[5] = biological target: Dual specificity protein phosphatase 6 (Homo sapiens) (UniProt Q16828); test: as above; details: HeLa MKP-3 transfected, phospho-Erk imaging KS statistic; at 10 µM; stronger effect = higher value; cells stimulated with TPA for 15 min
[6] = biological target: Voltage-gated potassium channel subunit beta-2 (Rattus norvegicus) (UniProt P62483); test: KvBeta enzyme negative modulators, primary screen, biochemical, NADPH fluorescence (AID 622;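 active means fluorescence slope higher than the sample average by over 3 SD, cut at about -0.22 in these data, passing the limit was not always enough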;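 further: slope of raw intensity against log time taken from 70 to 1610 s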); details: recombinant KvBeta, 4-cyanobenzaldehyde reduction, at 10 µM, stronger effect = higher value
[7] = biological target: Voltage-gated potassium channel subunit beta-2 (Rattus norvegicus) (UniProt P62483); test: KvBeta positive modulators, primary screen, biochemical, NADPH fluorescence (AID 623;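 active means NADPH fluorescence slope more negative than the mean of all samples by about 3 SD, 99.7% confidence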;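 further: fluorescence intensity change per second fitted from 20 to 320 s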); details: Recombinant KvBeta, NADPH fluorescence decrease slope, 10 min; at 10 µM; stronger effect = lower value
[8] = biological target: Alpha-2C adrenergic receptor (Homo sapiens) (UniProt P18825); test: modulators of alpha2C/GIRK thallium flux, primary screen, cell-based, HEK293 alpha2C/GIRK1/2 (AID 624;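 active means fluorescence slope after compound addition differing from the mean of all screened samples at 99.7% confidence, in either direction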;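 further: slope of fluorescence ratio to pre-addition baseline per second over 15 to 24 s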); details: thallium flux BTC fluorescence, at 10 µM, actives lie on both sides
[9] = inhibitors of larval lipid processing in zebrafish, primary screen, whole organism, PED6 fluorescence, gall bladder and intestine (AID 686;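 active means a full or partial loss of lipid-probe fluorescence in the fish gall bladder, intestine or both, judged by eye; inactive means no fluorescence loss, or compound toxic to the fish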;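 further: larvae 5 to 7 days old with five fish per well; signal comes from phospholipase A2 cleavage of quenched PED6 carried via bile; overnight exposure to compound and PED6 before scoring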); details: Zebrafish larvae PED6 lipid processing, fluorescence scoring; screened at 20 µM (by protocol)
[10] = inhibitors of Chlamydomonas gravitaxis, primary screen, whole organism, Chlamydomonas reinhardtii, WT vs cilia-less mutant, absorbance, 96-well (AID 463189); details: OD600 absorbance, 2 days, at 10 µM, stronger effect = higher value;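 further: 0% = wild type cc124 cells in DMSO and 100% = ciliumless bld1 mutant cells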
[11] = inhibitors of Sendai virus-induced IRF3 signaling, primary screen, TLR/RLR signaling modifier project, cell-based, Sendai virus stimulus, luciferase, 10K MLSCN set (AID 602276;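 active means inhibition at or above 50% at 10 µM; inactive means inhibition below 50%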;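 further: firefly luciferase from ISG56 promoter only with Renilla not read in this screen; 0% = Sendai virus plus DMSO and 100% = medium plus DMSO without virus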); details: HEK293 RL24 IRF3 luciferase reporter, at 10 µM, stronger effect = higher value
[12] = inhibitors of poly I:C-induced TLR3 signaling, primary screen, cell-based, poly I:C stimulus, luciferase, 10K MLSCN set (AID 602277;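 active means inhibition of the reporter signal at or above 50%; inactive means inhibition below 50%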); details: HEK293-TLR3 RL24 IRF3 luciferase reporter, at 10 µM, stronger effect = higher value
[13] = biological target: Muscarinic acetylcholine receptor M4 (Homo sapiens) (UniProt P08173); test: compounds altering M4/GIRK thallium flux, either direction, primary screen, M4 allosteric agonist project, cell-based, HEK293 M4/GIRK, BTC-AM (AID 625;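 active means fluorescence slope after compound addition differing from the mean of all tested samples at 99.7% confidence, mostly higher but some lower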;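 further: thallium influx through GIRK channels coupled to M4 in HEK293 cells with BTC-AM dye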); details: at 10 µM, actives lie on both sides
[14] = measured here: cell density z-score
[15] = measured here: nuclear c-Myc green intensity z-score
[16] = measured here: nuclear pErk red intensity z-score, stronger effect = higher value

Voltage-gated potassium channel subunit beta-2 (Rattus norvegicus), sequence (P62483 whole entry, looked up): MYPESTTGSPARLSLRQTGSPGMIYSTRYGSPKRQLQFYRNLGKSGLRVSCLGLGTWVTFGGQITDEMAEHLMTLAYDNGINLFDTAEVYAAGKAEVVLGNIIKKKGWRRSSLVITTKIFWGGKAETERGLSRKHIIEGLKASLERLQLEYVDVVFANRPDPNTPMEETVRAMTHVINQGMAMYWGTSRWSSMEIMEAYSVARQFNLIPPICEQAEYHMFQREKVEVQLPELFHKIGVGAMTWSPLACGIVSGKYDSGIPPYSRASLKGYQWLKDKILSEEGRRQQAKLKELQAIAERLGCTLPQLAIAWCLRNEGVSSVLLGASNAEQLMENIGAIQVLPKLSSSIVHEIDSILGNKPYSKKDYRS
Dual specificity protein phosphatase 6 (Homo sapiens), sequence (Q16828 whole entry, looked up): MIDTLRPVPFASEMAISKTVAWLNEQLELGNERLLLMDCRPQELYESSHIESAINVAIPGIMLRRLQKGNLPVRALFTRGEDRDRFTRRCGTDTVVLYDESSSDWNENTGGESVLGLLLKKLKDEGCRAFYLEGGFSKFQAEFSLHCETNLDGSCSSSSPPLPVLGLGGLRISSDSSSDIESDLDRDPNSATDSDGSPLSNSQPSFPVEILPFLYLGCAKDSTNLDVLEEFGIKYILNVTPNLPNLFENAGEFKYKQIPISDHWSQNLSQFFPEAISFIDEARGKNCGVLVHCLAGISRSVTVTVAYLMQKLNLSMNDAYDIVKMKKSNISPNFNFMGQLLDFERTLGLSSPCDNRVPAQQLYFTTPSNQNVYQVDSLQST
Alpha-2C adrenergic receptor (Homo sapiens), sequence (P18825 whole entry, looked up): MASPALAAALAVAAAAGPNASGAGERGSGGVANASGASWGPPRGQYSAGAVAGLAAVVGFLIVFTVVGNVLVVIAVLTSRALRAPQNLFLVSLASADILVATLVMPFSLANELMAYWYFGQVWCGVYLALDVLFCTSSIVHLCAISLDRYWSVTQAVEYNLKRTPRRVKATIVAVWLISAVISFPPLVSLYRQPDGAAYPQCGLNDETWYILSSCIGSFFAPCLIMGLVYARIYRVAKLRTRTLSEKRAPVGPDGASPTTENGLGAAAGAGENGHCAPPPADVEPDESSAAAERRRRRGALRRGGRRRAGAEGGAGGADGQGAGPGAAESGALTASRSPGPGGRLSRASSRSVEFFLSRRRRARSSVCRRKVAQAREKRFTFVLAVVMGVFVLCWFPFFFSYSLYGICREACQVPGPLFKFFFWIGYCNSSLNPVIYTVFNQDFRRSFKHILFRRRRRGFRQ
Muscarinic acetylcholine receptor M4 (Homo sapiens), sequence (P08173 whole entry, looked up): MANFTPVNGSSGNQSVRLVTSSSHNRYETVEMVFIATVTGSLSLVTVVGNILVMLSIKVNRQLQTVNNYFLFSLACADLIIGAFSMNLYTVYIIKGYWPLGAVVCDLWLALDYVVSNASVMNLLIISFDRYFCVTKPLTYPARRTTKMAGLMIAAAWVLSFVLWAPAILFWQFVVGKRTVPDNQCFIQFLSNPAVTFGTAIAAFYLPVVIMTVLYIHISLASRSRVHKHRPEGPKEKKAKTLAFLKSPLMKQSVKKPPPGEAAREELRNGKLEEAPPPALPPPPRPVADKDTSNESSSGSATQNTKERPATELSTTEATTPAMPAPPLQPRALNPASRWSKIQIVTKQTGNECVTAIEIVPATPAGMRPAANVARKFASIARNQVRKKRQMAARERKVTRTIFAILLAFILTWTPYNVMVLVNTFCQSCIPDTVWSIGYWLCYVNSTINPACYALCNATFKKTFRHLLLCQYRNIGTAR

Structure (SMILES)	cell count [1]	inhibition [1]	inhibition of aggregation [2]	nuclei count [2] [%]	inhibition [3]	nuclei count [3] [%]	z-score [4, 14]	z-score [4, 15]	z-score [4, 16]	inhibition [5]	fluorescence slope [6]	NADPH fluorescence slope [7]	slope [8]	outcome [9]	inhibition [10]	inhibition [11]	inhibition [12]	fluorescence slope [13]
O=C(Nc1ccc2c(c1)OCO2)c1cncc(Br)c1	613	-11% (inactive)	-11.9% (inactive)	87.1	-29.9% (inactive)	149	1.08	-0.36	-1.03	19.1% (inactive)	-0.419 (inactive)	-3.7e-05 (inactive)	0.00513 (inactive)	inactive	-3.07% (inactive)	-15.3% (inactive)	-51.1% (inactive)	–
CC(C)(C)NCC(O)COc1cccc2c1C[C@H](O)[C@H](O)C2 (some centres not stated)	666	3.8% (inactive)	-15.5% (inactive)	101	-100% (inactive)	118	0.108	0.144	1.49	-0.828% (inactive)	-0.441 (inactive)	-2.9e-05 (inactive)	0.00396 (inactive)	inactive	18.1% (inactive)	9.2% (inactive)	32.8% (inactive)	–
CC(=O)OCC(=O)[C@@]1(OC(C)=O)[C@@H](C)C[C@H]2[C@@H]3C[C@H](F)C4=CC(=O)C=C[C@]4(C)[C@@]3(F)[C@@H](O)C[C@@]21C	659	-5.5% (inactive)	-7.2% (inactive)	68.3	-71.2% (inactive)	116	1.64	-1.42	-1.55	29.1% (inactive)	-0.482 (inactive)	-7.3e-05 (inactive)	0.00497 (inactive)	inactive	3.31% (inactive)	4.93% (inactive)	44.4% (inactive)	–
COC(=O)[C@@H](N)Cc1ccc(O)cc1	550	-6.9% (inactive)	4.1% (inactive)	91.1	-9.7% (inactive)	107	-0.0639	0.189	0.26	11.3% (inactive)	-0.496 (inactive)	-7.7e-05 (inactive)	0.00529 (inactive)	inactive	15.2% (inactive)	15.4% (inactive)	27.7% (inactive)	–
CC(C)(Oc1ccc(CCNC(=O)c2ccc(Cl)cc2)cc1)C(=O)O	649	-3% (inactive)	5.2% (inactive)	107	-101% (inactive)	135	-0.113	-1.08	-0.613	15.3% (inactive)	-0.452 (inactive)	-4.1e-05 (inactive)	0.00448 (inactive)	inactive	39.4% (inactive)	9.06% (inactive)	22.2% (inactive)	–
CCCN(CCC)S(=O)(=O)c1ccc(C(=O)O)cc1	623	-9.8% (inactive)	6.1% (inactive)	108	-101% (inactive)	118	0.315	0.261	0.309	-2.46% (inactive)	-0.448 (inactive)	3.2e-06 (inactive)	0.00488 (inactive)	inactive	-3.99% (inactive)	0.7% (inactive)	13.7% (inactive)	–
CC1(C)S[C@@H]2[C@H](NC(=O)C(C(=O)O)c3ccccc3)C(=O)N2[C@H]1C(=O)O (some centres not stated)	588	-12.5% (inactive)	-7.6% (inactive)	99.1	-51.3% (inactive)	138	0.424	0.193	-0.471	13.3% (inactive)	-0.487 (inactive)	-2.7e-05 (inactive)	0.00471 (inactive)	inactive	37.9% (inactive)	-4.51% (inactive)	13% (inactive)	–
O=C(O)Cc1cc(I)c(Oc2ccc(O)c(I)c2)c(I)c1	625	3.9% (inactive)	12.4% (inactive)	103	-92% (inactive)	123	0.485	-0.133	0.686	8% (inactive)	-0.541 (inactive)	-4.1e-05 (inactive)	0.00612 (inactive)	inactive	22% (inactive)	-15.1% (inactive)	-273% (inactive)	–
C[C@H]1C[C@@H]2[C@H]([C@@H](O)C[C@@]3(C)[C@H]2CC[C@]3(O)C(=O)CO)[C@@]2(C)C=CC(=O)C=C12	665	-3.7% (inactive)	10.3% (inactive)	101	-77.5% (inactive)	120	1.04	0.95	0.348	7.39% (inactive)	-0.512 (inactive)	-7.2e-05 (inactive)	0.00539 (inactive)	inactive	7.13% (inactive)	11.3% (inactive)	36.5% (inactive)	–
CNCCC=C1c2ccccc2CCc2ccccc21	525	0.8% (inactive)	8% (inactive)	77	-20.7% (inactive)	117	-0.881	-0.123	2.59	-10.4% (inactive)	-0.521 (inactive)	-4.9e-05 (inactive)	0.00426 (inactive)	inactive	34% (inactive) and 30.7% (inactive)	29.4% (inactive)	43.5% (inactive)	–
CC1(C)Cc2c(C#N)c(SCCC#N)nc(N3CCOCC3)c2CS1	632	-13% (inactive)	-5.8% (inactive)	106	-104% (inactive)	132	0.7	-1.52	-1.34	28.6% (inactive)	-0.343 (inactive)	-8.5e-06 (inactive)	0.0053 (inactive)	inactive	-1.16% (inactive)	15.2% (inactive)	18.7% (inactive)	–
C=CCn1c(SCC#N)nc2c(c1=O)C(C)(C)Cc1ccccc1-2	648	-0.1% (inactive)	11.6% (inactive)	107	-30.9% (inactive)	136	1.4	0.411	-0.925	34.8% (inactive)	-0.315 (inactive)	-5.8e-06 (inactive)	0.00525 (inactive)	inactive	104% (active)	-4.84% (inactive)	6.72% (inactive)	–
COc1cc(/C=N/n2c(C)nnc2C)cc(OC)c1OC	454	-5.9% (inactive)	3.2% (inactive)	109	-27.1% (inactive)	92.1	0.126	-0.553	-1.17	-1.75% (inactive)	-0.395 (inactive)	-3.1e-06 (inactive)	0.00638 (inactive)	inactive	23.6% (inactive)	14% (inactive)	13.7% (inactive)	–
Cc1cc(C)n(-c2nnc(C)n2/N=C/c2ccccc2F)n1	592	-10% (inactive)	-14.2% (inactive)	107	-75.7% (inactive)	153	0.554	1.09	-0.737	9.82% (inactive)	-0.53 (inactive)	-4.2e-05 (inactive)	0.00446 (inactive)	inactive	5.75% (inactive)	13.6% (inactive)	22% (inactive)	–
CC(C)[N+](C)(CCOC(=O)C1c2ccccc2Oc2ccccc21)C(C)C	683	-4.8% (inactive)	-28.8% (inactive)	115	-133% (inactive)	138	-0.466	-0.573	0.578	-2.46% (inactive)	-0.487 (inactive)	2.5e-06 (inactive)	0.00524 (inactive)	inactive	0.683% (inactive) and 0.468% (inactive)	20.3% (inactive)	39.4% (inactive)	–
CCCCc1nc(NCCNC(=O)c2ccco2)c(C#N)c2c1CSC(C)(C)C2	552	-4.6% (inactive)	-1% (inactive)	95.2	-75.5% (inactive)	122	0.34	-0.704	0.0149	9.07% (inactive)	-0.478 (inactive)	-5.7e-05 (inactive)	–	inactive	3.31% (inactive)	1.84% (inactive)	7.1% (inactive)	0.00431 (inactive)
CC(CN1c2ccccc2Sc2ccccc21)N(C)C (configuration not stated)	546	2.6% (inactive)	6.8% (inactive)	100	-48.8% (inactive)	109	2	-0.736	0.272	-0.828% (inactive)	-0.478 (inactive)	-1.7e-05 (inactive)	0.0061 (inactive)	inactive	91.5% (active) and 139% (active)	5.11% (inactive)	31% (inactive)	–
Cc1c(OCC(F)(F)F)ccnc1CS(=O)c1nc2ccccc2[nH]1 (configuration not stated)	654	0.3% (inactive)	8.2% (inactive)	77.3	-74.2% (inactive)	98.2	1.3	-0.826	-0.353	14.6% (inactive)	-0.466 (inactive)	-3.7e-05 (inactive)	0.00411 (inactive)	inactive	-14.9% (inactive) and -4.97% (inactive)	-45.4% (inactive)	-64.9% (inactive)	–
OCC(O)CN1CCN(c2ccccc2)CC1 (configuration not stated)	605	-6.5% (inactive)	-0.5% (inactive)	108	-69.1% (inactive)	122	0.00928	0.0558	-0.225	25.1% (inactive)	-0.455 (inactive)	-1.7e-06 (inactive)	0.00502 (inactive)	inactive	19.7% (inactive)	17.9% (inactive)	40.8% (inactive)	–
COCCc1ccc(OCC(O)CNC(C)C)cc1 (configuration not stated)	534	1.4% (inactive)	-4.4% (inactive)	85.7	-71.5% (inactive)	108	-1.75	1.07	0.0458	8% (inactive)	-0.46 (inactive)	-3.7e-05 (inactive)	0.00577 (inactive)	inactive	-6.24% (inactive) and 33.7% (inactive)	15.3% (inactive)	32.2% (inactive)	–
COC(=O)c1cc(Br)c(=O)n(Cc2cccnc2)c1	578	3% (inactive)	-10.7% (inactive)	108	-15.9% (inactive)	109	-0.222	1.1	-1.83	-3.5% (inactive)	-0.545 (inactive)	-2.2e-05 (inactive)	0.00588 (inactive)	inactive	-26.1% (inactive)	9.75% (inactive)	17.7% (inactive)	–

— PubChem BioAssay
